Among the data in the supplement of paper PMC13380429 are morphology score and SARS-CoV-2 infection rate values, retold here.

The subject of test [1] is Vero E6 infected with SARS-CoV-2. As to the kind of experiment: morphology score (similarity to uninfected cells); higher = more like uninfected cells. To be noted: 24 h.
Test [2] shares this test system. The test can be described thus: SARS-CoV-2 infection rate relative to infected DMSO; higher = more infection, active = 60 or less. To be noted: 24 h.

Consider `CCN(CC)CCOC(=O)C(Cc1cccc2ccccc12)CC1CCCO1` (mixture of isomers) [naftidrofuryl] (10 µM), for which the morphology score in test [1] came out at 0.14. The SARS-CoV-2 infection rate in test [2] is 104% (inactive).

As for `CCCCn1ccc(N2CCC(c3ccccc3)CC2)c(Cl)c1=O` (10 µM), the morphology score in test [1] was -0.265. The SARS-CoV-2 infection rate in test [2] is 116% (inactive).

As for `O=C(NC1(c2ccccc2)CC1)c1c(CN2CCC(N3CCCCC3)CC2)c(-c2cccc(C(F)(F)F)c2)nc2cc(Br)ccc12` (0.833333 µM), the morphology score in test [1] is -0.235. Further, the SARS-CoV-2 infection rate in test [2] was 112% (inactive).

For `CCC(=O)NO` (10 µM), the morphology score in test [1] amounted to 0.00785. Further, in test [2], the SARS-CoV-2 infection rate was 112% (inactive).

In test [1], `Cc1cc2c(C(N)=O)cccc2n1-c1nc2c(c(NCc3ccccc3)n1)COCC2` (10 µM) had a morphology score of -0.0618. Besides, the SARS-CoV-2 infection rate in test [2] is 116% (inactive).

In test [1], `COc1ccc(Cn2ccc3ccc(C(=O)NO)cc32)cc1` (0.833333 µM) returned a morphology score of 0.108. In addition, in test [2], the SARS-CoV-2 infection rate was 111% (inactive).

In turn, `COc1ccc(CC2NCCc3c2[nH]c2ccc(C)cc32)c(Cl)c1OC` (configuration not stated) (0.833333 µM) showed a morphology score in test [1] of -0.0343. The SARS-CoV-2 infection rate in test [2] was 104% (inactive).

`CCS(=O)(=O)N1CCC([C@@H](C)n2c(C)c(C(=O)NCc3c(OC)cc(C)[nH]c3=O)c3ccccc32)CC1` (10 µM) came in with a morphology score in test [1] of -0.000259. The SARS-CoV-2 infection rate in test [2] is 102% (inactive).

`C[C@H]1[C@H](C)CC[C@]2(C(=O)O)CC[C@]3(C)C(=CC[C@@H]4[C@@]5(C)C[C@@H](O)[C@H](O)C(C)(C)[C@@H]5CC[C@]43C)[C@H]12` [corosolic-acid] (10 µM): the morphology score in test [1] was -0.302. Further, the SARS-CoV-2 infection rate in test [2] was 116% (inactive).

In turn, `CCC1(c2ccccc2)C(=O)NCNC1=O` [primidone] (10 µM) registered a morphology score in test [1] of 0.097. The SARS-CoV-2 infection rate in test [2] is 102% (inactive).

Take `O=C(Nc1ccc(C(=O)O)c(O)c1)c1ccccc1` [benzoylpas] (10 µM): the morphology score in test [1] is 0.206. In addition, in test [2], the SARS-CoV-2 infection rate was 91.5% (inactive).

On to `COc1cc(N2CCC(N3CCN(C)CC3)CC2)ccc1Nc1ncc(Cl)c(Nc2ccccc2P(C)(C)=O)n1` [brigatinib] (0.833333 µM), for which, in test [1], the morphology score was -0.178. In addition, the SARS-CoV-2 infection rate in test [2] is 105% (inactive).

Molecule `COc1cccc(CCc2ccccc2OCC(CN(C)C)OC(=O)CCC(=O)O)c1` (configuration not stated) [sarpogrelate] (10 µM) came in with a morphology score in test [1] of 0.198. Besides, the SARS-CoV-2 infection rate in test [2] was 100% (inactive).

Consider `N#Cc1cnc2cnc(NCc3cccnc3)cc2c1Nc1ccc(F)c(Cl)c1` (10 µM), for which the morphology score in test [1] turned out to be 0.0314. Moreover, the SARS-CoV-2 infection rate in test [2] is 102% (inactive).

Molecule `N#Cc1ccc(NCCNCC(=O)N2CCC[C@H]2C#N)nc1` (10 µM) showed a morphology score in test [1] of -0.0945. The SARS-CoV-2 infection rate in test [2] was 114% (inactive).

`CC1Oc2cc(cnc2N)-c2c(nn(C)c2C#N)CN(C)C(=O)c2ccc(F)cc21` (configuration not stated) (0.833333 µM) returned a morphology score in test [1] of 0.32. Also, in test [2], the SARS-CoV-2 infection rate is 81.5% (inactive).

`O=C(NCCN1CCOCC1)c1ccc(Cl)cc1` [moclobemide] (10 µM) came in with a morphology score in test [1] of 0.182. Besides, the SARS-CoV-2 infection rate in test [2] was 103% (inactive).

For `CC(C)(O)CC(=O)O` [beta-hydroxy-beta-methylbutyrate] (10 µM), in test [1], the morphology score was 0.0168. In test [2], the SARS-CoV-2 infection rate is 105% (inactive).

In the case of `CC(C)(C)C(=O)OCOC(=O)[C@@H]1N2C(=O)[C@@H](NC(=O)[C@H](N)c3ccccc3)[C@H]2SC1(C)C` [pivampicillin] (10 µM), the morphology score in test [1] was found to be 0.0461. Moreover, the SARS-CoV-2 infection rate in test [2] was 106% (inactive).

In test [1], `C[C@H](CSC(=O)c1ccccc1)C(=O)N1C[C@@H](Sc2ccccc2)C[C@H]1C(=O)O` [zofenopril-calcium] (10 µM) came in with a morphology score of 0.0896. Besides, in test [2], the SARS-CoV-2 infection rate was 104% (inactive).

In test [1], `Cc1ccccc1NC(=O)Nc1ccc(CC(=O)N(C)[C@@H](CC(C)C)C(=O)NCC[C@H](NC(=O)[C@@H]2CCCN2S(=O)(=O)c2cc(Cl)cc(Cl)c2)C(=O)O)cc1` (10 µM) showed a morphology score of 0.157. For the same molecule, in test [2], the SARS-CoV-2 infection rate was 91% (inactive).

With `COc1cc2ncc(-c3ccccc3)nc2cc1OC` [tyrphostin-AG-1296] (10 µM), the morphology score in test [1] came out at 0.195. For the same molecule, the SARS-CoV-2 infection rate in test [2] was 108% (inactive).

In test [1], `O=C(O[C@H]1[C@H](OC(=O)c2cccnc2)[C@@H](OC(=O)c2cccnc2)[C@H](OC(=O)c2cccnc2)[C@@H](OC(=O)c2cccnc2)[C@H]1OC(=O)c1cccnc1)c1cccnc1` [inositol-hexanicotinate] (10 µM) displayed a morphology score of 0.0225. The SARS-CoV-2 infection rate in test [2] was 109% (inactive).

Consider `COC(c1ccccc1)(c1ccccc1)[C@H](Oc1nc(C)cc(C)n1)C(=O)O` [ambrisentan] (10 µM), for which the morphology score in test [1] was -0.0233. For the same molecule, the SARS-CoV-2 infection rate in test [2] was 104% (inactive).

`Nc1nc(Nc2ccccc2)nc2c1ncn2[C@@H]1O[C@H](CO)[C@@H](O)[C@H]1O` (10 µM): in test [1], the morphology score came to 0.144. In addition, the SARS-CoV-2 infection rate in test [2] was 102% (inactive).

Regarding `O=[N+]([O-])c1ccc2nc(COCc3nc4ccc([N+](=O)[O-])cc4[nH]3)[nH]c2c1` (10 µM), the morphology score in test [1] is -0.00439. The SARS-CoV-2 infection rate in test [2] is 94.5% (inactive).
